Source: PubChem BioAssay (NCI)
Compounds without any hit were thinned out: in the full panel of roughly 83,000, 20% have a hit.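 Testing used 96-well plates and a 48-hour single-concentration exposure. Example: -40 means 40% of the starting cells died.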 Values without a mark were called inactive. Active and inactive are the calls of the source.

Test system: NCI/ADR-RES ovarian
Experiment: NCI-60 one-dose screen, 48 h (100 = growth as untreated, 0 = no growth, -100 = all killed)
Settings: 10 µM unless noted
Method: Growth inhibition of the NCI/ADR-RES human […] tumor cell line is measured as a screen for anti-cancer activity. Cells are grown in 96 well plates and exposed to the test compound for 48 hours. Compounds are tested at a single concentration, which is 10^-5 M for most compounds. The reported endpoint is percent growth (GI% or GIPRCNT), where numbers from 0 - 100% represent growth inhibition, and numbers from -100% - 0 represent cell death. For example, a value of 40 represents 60% growth inhibition. A value of 0 means no net growth occurred over the course of the experiment. A value of -40 indicates 40% of cells at the beginning of the experiment died by the end of the experiment. A value of -100 means all cells are dead at the end of the experiment.
NCI-60 Human Tumor Cell Lines Screen was performed using the standard one-dose NCI protocol, which is described in more detail at https://dtp.cancer.gov/discovery_development/nci-60/default.htm.
Compounds with GIPRCNT values below 10 were considered active. Activity score was based on GIPRCNT using the following formula: […]
Score is 0 for GIPRCNT values of 100 or above, 50 for GIPRCNT values of 0, and 100 for GIPRCNT values of -100.

| SMILES | growth |
| --- | --- |
| COc1cc(-c2nc(SCCC(C)C)nc(N3CCOCC3)c2C#N)cc(OC)c1OC | 79% |
| CCN1C(=O)N(CC)C2C1NN=c1s/c(=C3\C(=O)N(CCc4ccccc4)c4ccccc43)c(=O)n12 (stereo not given) | -9.34% (active) |
| COc1cc(C(=O)/C=C/c2c(-c3cccs3)nc3ccccn23)cc(OC)c1OC | -15.6% (active) |
| CCN=C1C=CC(=C(c2ccc(N(C)C)cc2)c2ccc(N(C)C)cc2)c2ccccc21 | 12.3% |
| CN1CCN(Cc2ccc(NC(=O)c3cncc(C#Cc4cnn5ccccc45)c3)cc2C(F)(F)F)CC1 | -6.37% (active) |
| O=C(N/N=C/c1ccc(Cl)cc1Cl)c1ccc2nc(-c3ccc(Cl)cc3)[nH]c2c1 | 41.2% |
| S=c1[nH]c2cc(Cl)ccc2o1 | 106% |
| CC1(C)CC[C@]2(C(=O)N3CCOCC3)CC[C@]3(C)C(=CC[C@@H]4[C@@]5(C)C/C(=C/c6ccncc6)C(=O)C(C)(C)[C@@H]5CC[C@]43C)[C@@H]2C1 | 26.2% |
| Cn1c(=O)c2c(nc(NC3=NS(=O)(=O)c4ccccc43)n2Cc2ccccc2)n(C)c1=O | 103% |
| CCOC(=O)c1cn2ncnc(Oc3ccc(NC(=O)NC4CC4)c(F)c3)c2c1C | 99.3% |
| COc1cc(C(=O)C(=O)c2cc(OC)c(O)c(OC)c2)cc(OC)c1O | 101% |
| Fc1ccc(COc2ccc(Nc3ncnc4sc5c(c34)CCCC5)cc2)cc1 | 95.9% |
| COc1ccc(Nc2ncc(C(N)=O)c(NCCCNC(=O)C3CCC3)n2)cc1 | 100% |
| Cc1cccc(N2CCN(C(=S)c3ccc4c(c3)OCO4)CC2)c1 | -18.6% (active) |
| COc1ccc(C2CC(c3ccc(Nc4nc(Nc5ccc(F)cc5)nc(Nc5ccc(F)cc5)n4)cc3)=NN2C(C)=O)cc1 (stereo not given) | 80.5% |
| C=CCn1c(SCC(=O)Nc2ccc(C(=O)/C=C/c3ccc(OC)cc3)cc2)nnc1-c1ccccc1 | 89.1% |
| O=C1/C(=C/c2ccccc2)CN(C(=O)c2cccnc2)C/C1=C\c1ccccc1 | 18.7% |
| COc1cc(Nc2ncccc2NC(=O)c2cn(Cc3cccc(Oc4ccccc4)c3)nn2)cc(OC)c1 | 76% |
| CC1(C)C2CC=C(/C=N/NC(=O)C3CCC(=O)N3)C1C2 (stereo not given) | 105% |
| COc1cc(/C=C2\CN(S(=O)(=O)c3ccc(C)cc3)C/C(=C\c3cc(CN4CCCCC4)c(O)c(OC)c3)C2=O)cc(CN2CCCCC2)c1O | -47.2% (active) |

| SMILES | growth |
| --- | --- |
| CN(C)c1ccc(/C=C/C(=O)c2ccccc2)cc1 | 81.3% |
| O=c1[nH]c(-c2ccc(Cl)cc2)cn1-c1ccc(-n2cc(-c3ccc(Cl)cc3)[nH]c2=O)cc1 | 108% |
| C=C(C)[C@@H]1CC[C@]2(CO)CC[C@]3(C)[C@H](CC[C@@H]4[C@@]5(C)CCC(NCCc6ccc(O)cc6)C(C)(C)[C@@H]5CC[C@]43C)[C@@H]12 (stereo not given in full) | -71% (active) |
| C=CC1(C)C(O[Si](C)(C)C(C)(C)C)CC2C3OC(=O)NC31c1cccc3c1[C@H](C(=O)N3C)C2(C)C (stereo not given in full) | 60.5% |
| O=[N+]([O-])/C(=C\c1ccco1)c1ccccc1Cl | 85.5% |
| O=C(c1ccc(Cl)cc1Cl)N1c2ccccc2Sc2ccccc21 | 60.9% |
| CCOC(=O)c1c(C)c2c(n1C)CSc1cc(S(=O)(=O)c3ccccc3)c(=O)[nH]c1-2 | 18.6% [100 µM] |
| COC(=O)c1c2c(c(C)[n+]([O-])c1C)C(=O)C=CC2=O | -19.8% (active) |
| O=C(/C=C/c1ccc(Br)cc1)c1ccc(-n2cc(CN3CCN(c4cc5c(cc4F)c(=O)c(C(=O)O)cn5C4CC4)CC3)nn2)cc1 | 102% |
| Cc1nc2sc(C(=O)Nc3ccccc3)c(N)c2cc1C(=O)/C=C/c1ccccc1 | -10.7% (active) |
| O=C(O)c1cccc(N/C=C/C(=O)c2cc3cc(Br)ccc3oc2=O)c1 | 104% |
| CN(C)c1ccc(C(=NO)c2ccc(N(C)C)cc2)cc1 | 13.4% |
| Nc1c(C(=O)Nc2ccccn2)sc2nc3c(cc12)C(O)CCC3 (stereo not given) | 17.7% |
| CNCc1cccc2c1OCCOCCN(C)C(=O)CN(C)S(=O)(=O)c1ccc(cc1)-c1cnc(N)c(n1)C(=O)N2 | 102% |
| O=C1/C(=C/c2ccc(Br)cc2)COc2ccc(O)c(O)c21 | 3.52% (active) |
| Cc1nn(-c2ccccc2)c(/N=C/N(C)C)c1/C=C/C(=O)c1ccc(Cl)cc1 | 86.9% |
| COc1ccc(-c2ccc(=O)oc2C#Cc2cc(OC)c(OC)c(OC)c2)cc1O | 16.4% |
| O=C(CSc1nc2ccc([N+](=O)[O-])cc2[nH]1)Nc1cccc([N+](=O)[O-])c1 | 66.9% |
| COc1cccc(C(=O)OCC(O)C(=O)NC23CC4CC(CC(C4)C2)C3)c1 (stereo not given) | 95.2% |
| Cn1cc(-c2nn3cc(-c4ccccc4)nc3s2)c2ccccc21 | 70.5% |
